PubChem BioAssay AID1851 (National Center for Advancing Translational Sciences (NCATS), 2009)
Where “and” joins values, the source holds several entries; their conditions need not be identical. Equal entries are not always repeated. Screen size: about 16,000 compounds; about 2,600 (16%) were called active. Not shown: some 20% with an inconclusive outcome. Only a sample is shown. Unmarked numbers belong to inactive results. Calls follow the shape of the dose curve; as a rule, active = well fitted curve in the direction sought with a large enough effect; inconclusive = small, poorly fitted or top-dose-only effect, or effect the other way; inactive = no such curve, though single readings can be large or run the other way.

These compounds were tested against Cytochrome P450 2D6 (Homo sapiens) (UniProt P10635) (assay: Cytochrome panel assay with activity outcomes). Settings: recombinant CYP, pro-luciferin dealkylation, luminescence, p450-cyp2d6; series mostly up to 57.1 µM.
Chain of Cytochrome P450 2D6 (Homo sapiens) (P10635 whole entry, looked up): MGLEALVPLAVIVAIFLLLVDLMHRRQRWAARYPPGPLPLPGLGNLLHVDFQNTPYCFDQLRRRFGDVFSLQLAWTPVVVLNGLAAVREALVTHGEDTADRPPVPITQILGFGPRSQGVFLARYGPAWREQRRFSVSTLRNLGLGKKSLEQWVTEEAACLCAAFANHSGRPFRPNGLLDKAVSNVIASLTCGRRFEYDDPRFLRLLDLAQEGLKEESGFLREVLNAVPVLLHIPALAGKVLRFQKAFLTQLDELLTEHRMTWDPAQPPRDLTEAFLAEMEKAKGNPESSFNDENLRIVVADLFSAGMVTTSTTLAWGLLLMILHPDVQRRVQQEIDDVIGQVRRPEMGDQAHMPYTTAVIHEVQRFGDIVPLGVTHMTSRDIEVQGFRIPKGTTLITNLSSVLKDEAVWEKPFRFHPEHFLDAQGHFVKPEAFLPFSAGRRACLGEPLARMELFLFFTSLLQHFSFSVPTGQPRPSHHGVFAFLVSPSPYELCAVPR
% is scaled to controls: 0 for no effect and ±100 for the full control effect.

Row | SMILES | AC50 | activity, negative = inhibition
1 | COc1ccc(Cc2nc3ccc(S(=O)(=O)N4CCOCC4)cc3[nH]2)cc1OC | inactive | 
2 | c1cncc(-c2ccc3ncnc(NC4CCNCC4)c3c2)c1 | inactive | 
3 | COC(=O)c1ccc(NC(=O)c2cc3sccc3n2C)cc1 | inactive | 
4 | CN(C)CCCc1c2ccccc2nc2ccc(Cl)cc12 | 1.58 µM (active) | 
5 | O=c1c2ccccc2c(-c2ccc(Br)cc2)nn1Cc1ccccc1 | inactive | 
6 | O=C(Nc1ccc2c(c1)OCCO2)c1cc2sccc2n1Cc1ccccc1 | 7.94 µM (active) | 
7 | O=C(c1ccncc1)N1CCC2(CC1)CCN(c1cccc(-c3ccccc3)c1)CC2 | 7.94 µM (active) | 
8 | O=C(COc1ccc2ccccc2c1)N1CCN(C(=O)c2cccnc2)CC1 | inactive | 
9 | CCN(CC(=O)Nc1ccc(N2CCOCC2)cc1)Cc1nc2ccccc2c(=O)[nH]1 | inactive | 
10 | CC(=O)CCCCn1c(=O)c2c(ncn2C)n(C)c1=O | inactive | 
11 | c1cncc(-c2nccc(NCc3cccs3)n2)c1 | 0.631 µM (active) | 
12 | COc1ccccc1NC(=O)Nc1nc(-c2cccnc2)nc2ccccc12 | inactive | 
13 | CCCC/C=C/C(NC(=O)c1ccc(-c2ccccc2)cc1)c1ccccc1 (stereo not drawn) | inactive | 
14 | Cc1ccc(S(=O)(=O)N(C)CC(=O)O/N=C(\N)c2ccccn2)cc1 | inactive | 
15 | Cc1cccc2c1OCC/C2=N\NC(=O)COc1ccccc1Cl | inactive | 
16 | Cc1ccc(N(C(=O)C(F)(F)F)C(C(=O)NC2CCCCC2)c2cccs2)cc1C (stereo not drawn) | inactive | 
17 | COC(=O)CSC(C(=O)Nc1ccc(C)c(C)c1)c1ccccc1 (stereo not drawn) | inactive | 
18 | O=c1cnc2cnc(Oc3cccc(Cl)c3)nc2n1C1CC1 | inactive | 
19 | Cc1cc(C)c2c(SCc3ccc(Cl)cc3Cl)nc(N)nc2n1 |  | -17.3% [at 11.4 µM]
20 | O=C(O)CCCSc1nc2ccccc2s1 |  | -8.66% [at 11.4 µM]
21 | CC1(C)OC(=O)NC1=O | inactive | 
22 | CCCNC(=O)CC(NS(=O)(=O)c1ccc(Cl)cc1)c1ccco1 (stereo not drawn) | 1.41 µM (active) | 
23 | O=C(NCc1ccccc1)c1onc(CSc2ccc(F)cc2)c1C(=O)NCCCN1CCOCC1 | 10 µM (active) | 
24 | CCNc1ncc2ncc(=O)n(Cc3ccc(F)cc3)c2n1 | inactive | 
25 | Cc1cccc(CNc2nc(-c3ccccc3CN(C)C)nc3ccccc23)c1 | 12.6 µM (active) | 

Row | SMILES | AC50 | activity, negative = inhibition
26 | COC(=O)[C@@]1(Cc2ccc(F)cc2)[C@H]2c3cc(C(=O)N(C)C)n(Cc4c(CO)[nH]cc(C)c4=O)c3C[C@H]2CN1C(=O)c1ccccc1 | 15.8 µM (active) | 
27 | Cc1nc(SCC(=O)Nc2ccc3c(c2)OCCO3)c2oc3ccccc3c2n1 | inactive | 
28 | C/C(=N\NC(=O)c1ccc(Cl)cc1)c1ccc(Br)s1 | inactive | 
29 | COc1ccc(CNC(=O)/C=C/c2ccc(OCCCF)cc2)cc1 | inactive | 
30 | CC1=NN(c2ccc(S(=O)(=O)O)cc2)C(=O)/C1=C\c1ccc(Cl)cc1 |  | 5.53% [at 11.4 µM]
31 | C=C[C@@]1(C)CC(=O)[C@@]2(O)[C@@]3(C)[C@@H](O)CCC(C)(C)[C@@H]3[C@H](O)[C@H](OC(C)=O)[C@@]2(C)O1 | inactive | 
32 | COc1cc(C(=O)Nc2nc3ccc4nc(C)sc4c3s2)cc(OC)c1OC | inactive | 
33 | C=CCNCCOCCOc1ccc(C)cc1[N+](=O)[O-] | 3.16 µM (active) | 
34 | CCOC(=O)Nc1ccc(C(=O)NCC2CCCO2)cc1 (stereo not drawn) | inactive | 
35 | O=C(Nc1ccccc1)c1ccccc1CC[N+](=O)[O-] | inactive | 
36 | CCN=C(Nc1ccc(Cl)cc1)c1cccnc1 | inactive | 
37 | CC(=O)O[C@@H](C)C[N+](C)(C)C | inactive | 
38 | N=C(N)SCc1ccc(Cl)cc1Cl (tested in a mixture with another compound) | 3.16 µM (active) | 
39 | C[C@@]1(O)CCOC(=O)C1 |  | -3.8% [at 25.6 µM]
40 | COCCN(C(=O)c1ccco1)c1nnc(-c2ccc(OC)cc2)s1 | inactive | 
41 | N#Cc1cc2nc(O)c(O)nc2cc1[N+](=O)[O-] | inactive | 
42 | CCN(CC)Cc1c(O)ccc2c(=O)c(Oc3ccccc3OC)coc12 | inactive | 
43 | CCOC(=O)N1CCN(c2c(-c3ccccc3)c3cc(Cl)ccc3[nH]c2=O)CC1 | 0.355 µM (active) | 
44 | c1ccc(-c2nnc(SCCC3OCCCO3)o2)cc1 | inactive | 
45 | COCCNC(=O)CSc1ncnc2sccc12 | inactive | 
47 | Cc1sc(NC(=O)/C=C/c2ccc(C(C)C)cc2)c(C#N)c1C | inactive | 
48 | C=CCn1c(=O)c2c(nc(-c3ccc(S(=O)(=O)O)cc3)n2C)n(C)c1=O | inactive | 
49 | COc1ccccc1CNc1cc(-c2ccccc2Cl)ncn1 | 12.6 µM (active) | 
50 | Cc1cc(C)c(O)c(Cc2cccc(Cc3cc(C)cc(C)c3O)c2O)c1 |  | 12.6% [at 11.4 µM]

Row | SMILES | AC50 | activity, negative = inhibition
51 | CCC(C)n1nnc2c(=O)oc3ccccc3c21 (stereo not drawn) | inactive | 
52 | Cn1c(=O)n(C)c2cc(S(=O)(=O)O)ccc21 | inactive | 
53 | S=C(NCc1ccco1)N1CCN(C(c2ccccc2)c2ccccc2)CC1 | 7.94 µM (active) | 
54 | COc1cc2ccc(=O)oc2cc1O |  | -3.08% [at 25.6 µM]
55 | O=C(O)c1cc(-c2ccncc2)nc2ccccc12 |  | 8.68% [at 11.4 µM]
56 | O=C(Nc1ccc(Nc2ccc3c(c2)C(=O)c2ccccc2C3=O)c2c1C(=O)c1ccccc1C2=O)c1ccccc1 |  | -5.75% [at 11.4 µM]
57 | CCCCn1nc2cc(C(=O)NCC3CC3)ccc2c1OCC | inactive | 
58 | CNc1ncnc2c1ncn2[C@H]1C[C@@H](OP(=O)(O)O)[C@H](COP(=O)(O)O)O1 | inactive | 
59 | Cc1ncc([N+](=O)[O-])n1CCO |  | 0.423% [at 25.6 µM]
60 | Cc1nc2cnc(Nc3ccccc3)nc2n(Cc2cccs2)c1=O | inactive | 
61 | COc1cccc(Nc2ncc3nc(C)c(=O)n(CCc4ccccc4)c3n2)c1 | inactive | 
62 | Cc1cc(N)c2ccccc2[n+]1CCCCCCCCCCCCCC[n+]1c(C)cc(N)c2ccccc21 | 7.94 µM (active) | 
63 | CS(=O)(=O)N1CCC2(CC1)CN(Cc1cc(C(F)(F)F)cc(C(F)(F)F)c1)C2 | 0.398 µM (active) | 
64 | CSc1nc(N)c2ncn([C@@H]3O[C@@H](COP(=O)(O)OP(=O)(O)O)[C@@H](O)[C@H]3O)c2n1 | inactive | 
65 | COc1cc(C2C(C#N)=C(N)OC3=C2C(=O)CCC3)cc(OC)c1OC(=O)N1CCOCC1 (stereo not drawn) | inactive | 
66 | C#CCCCO/N=C1/C[C@@H](O)[C@@H](O)[C@@H]2[C@@H]3C(=O)N(CC)C(=O)[C@H]3CC[C@@H]12 |  | -16.9% [at 11.4 µM]
67 | COc1ccc(CCn2c(C)cc(C(=O)CSc3nc(N)cc(=O)[nH]3)c2C)cc1 | inactive | 
68 | O=C(c1ccccc1)c1ccc2nc(-c3ccc(NC(=O)c4ccccc4F)cc3)[nH]c2c1 | inactive | 
69 | CCSc1ccc2c(c1)N(CCCN1CCN(C)CC1)c1ccccc1S2 | 2.51 µM (active) | 
70 | Cc1ccc(OCCNC(=O)c2cc(-n3cnnc3)ccc2Cl)cc1C | inactive | 
71 | N[C@@H](Cc1cnc[nH]1)C(=O)O | inactive | 
72 | CC(=O)OC[C@@H]1O[C@H](C/C=N\O[C@@H](C)CN2CCCc3nc(C)c(C)cc32)C=C[C@@H]1OC(C)=O | 3.16 µM (active) | 
73 | Cc1ccc(C(=O)ON=C2CCN(S(=O)(=O)c3ccccc3)CC2)cc1 | inactive | 
74 | Cc1ccc(C)c(S(=O)(=O)NC(C)C(=O)Nc2ccc(-c3nc4ccccc4s3)cc2)c1 (stereo not drawn) | inactive | 
75 | O=C(Nc1cccnc1)C1COc2ccccc2O1 (stereo not drawn) | inactive | 

Row | SMILES | AC50 | activity, negative = inhibition
76 | CNc1cc(-c2c(C)noc2C)ncn1 | inactive | 
77 | CC[C@H]1C(=O)OC[C@H]1Cc1cncn1C | inactive | 
78 | O=C(Cn1ccc(=O)[nH]c1=O)Nc1ccc(C(=O)O)c(O)c1 |  | -2.13% [at 11.4 µM]
79 | CCN(CC)C(=O)C(=O)N/N=C/c1cccc(Br)c1 | inactive | 
80 | CN(C)c1ccc(O)c2c1C[C@H]1C[C@H]3[C@@H](N(C)C)C(=O)C(C(N)=O)=C(O)[C@]3(O)C(=O)C1=C2O |  | 0.499% [at 25.6 µM]
81 | O=C(Oc1ccccc1)N1CCC2(CC1)CN(c1ccncc1)C2 | inactive | 
82 | CCn1c(O)c(/C=C2\C=Nc3ccccc32)sc1=Nc1ccc(C)cc1 | inactive | 
83 | COc1cccc(-c2nccc(-n3ccnc3)n2)c1 | 7.94 µM (active) | 
84 | CCc1cc[n+](-c2nc3ccccc3nc2C(=C=[N-])C#N)cc1 | inactive | 
85 | COc1ccccc1-c1cncnc1N1CCN(C)CC1 | 25.1 µM (active) | 
86 | Cc1ccc(Cn2ccc(NC(=O)c3cc4nc(-c5ccco5)cc(C(F)(F)F)n4n3)n2)cc1 | inactive | 
87 | OC[C@@H]1O[C@@H](n2cnc3c(NC4CCCCC4)ncnc32)[C@@H](O)[C@H]1O | inactive | 
88 | CN(C)S(=O)(=O)c1cccc(NC(=O)COC(=O)c2ccc(Br)o2)c1 | inactive | 
89 | CC(=O)N[C@H](Cc1ccc(O)cc1)C(=O)O |  | -3.43% [at 11.4 µM]
90 | COc1cc(C2C(C#N)=C(N)N(Nc3ccccc3)C3=C2C(=O)CC(C)(C)C3)ccc1OCc1cccc(F)c1 (stereo not drawn) | inactive | 
91 | CC[N+](CC)(CC)CC | inactive | 
92 | O=C(NNS(=O)(=O)c1cc(Cl)cc(Cl)c1)c1sccc1-n1cccc1 | inactive | 
93 | COc1cccc(-c2[nH]nc3c2C(c2ccc(C)o2)C(C#N)=C(N)O3)c1 (stereo not drawn) | inactive | 
94 | N#Cc1c(SCC(N)=O)nsc1SCc1ccccc1Cl | inactive | 
95 | O=C(c1ccco1)N1CCC2(CC1)CN(c1cccc(-c3ccccc3)c1)C2 | inactive | 
96 | CCOC(=O)N/N=C1/C[C@@H](O)[C@@H](O)[C@@H]2[C@@H]3C(=O)N(Cc4ccccc4)C(=O)[C@H]3CC[C@H]12 |  | 9.96% [at 11.4 µM]
97 | O=C(CSCc1ccccc1Cl)NN1C(=O)c2ccccc2C1=O | inactive | 
98 | O=C(O)C1=C/C(=C(/c2ccccc2)c2cc(C(=O)O)c(O)c3ccccc23)c2ccccc2C1=O |  | 14% [at 11.4 µM] and -3.21% [at 11.4 µM]
